GRIN3A LBD mod: modulates the human NR3A ligand-binding domain | actives 2.5% (n = 340,000) | AID 1259313 | NR3A LBD differential scanning fluorimetry, Tm shift; 0% = protein alone, 100% = glycine-bound protein | Tm shift relative to glycine control, % at 25 µM;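 active = melting temperature shift of at least 10% of the positive control shift, at one fixed dose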
ADAM17 inh: inhibits human ADAM17; actives 0.83% (n = 370,000); recombinant ADAM17, EDANS/DABCYL FRET peptide cleavage; inhibition, % at 6.95 µM;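 active = inhibition above the mean of compounds lying between control limits plus 3 SD, set per campaign, cut at about 8.5% in these data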
aDG glyco act: alpha-DG glycosylation activation. Pro5-aDG cells, alpha-DG glycosylation AlphaScreen (IIH6); 0% Pro5, 100% B10-LARGE cell signal. activation, % at 10 µM. actives 0.22% (n = 360,000). AID 624168;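 active = activation of at least 8% versus controls, or a plate z-score of at least 8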;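 also: Pro5 are CHO cells carrying HIG-tagged alpha-DG that lacks glycosylation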
FAS-TE inh: FAS thioesterase (human) inhibition. P49327. recombinant FAS-TE, OMFH fluorogenic substrate, fluorescence endpoint. inhibition, % at 15 µM. actives 0.67% (n = 360,000);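 active = compounds whose normalised, plate-corrected inhibition of enzyme fluorescence in the single-dose primary screen is 50% or more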
ADAM10 inh: inhibitors of human ADAM10; recombinant ADAM10, EDANS/DABCYL FRET peptide cleavage, 3 h; actives 0.62% (n = 370,000); AID 720582; inhibition, % at 7 µM;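 active = inhibition above a per-campaign cutoff equal to the mean of compounds falling between control-based bounds plus 3 SD, cut at about 20% in these data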
ADAM10 confirm: confirmation of inhibitors of human ADAM10; AID 743208; actives 1% (n = 2,100); inhibition, % at 6.95 µM; shares compounds with ADAM10 inh; ADAM10 QFRET peptide cleavage, EDANS fluorescence;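 active = inhibition above about 20% chosen separately for each screening run, limit read from the data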
ADAM17 ctr: inhibits human ADAM17 in ADAM10 exosite counter-screen; shares compounds with ADAM10 inh; ADAM17 QFRET peptide cleavage, EDANS fluorescence; inhibition, % at 6.95 µM; actives 0.5% (n = 2,100); AID 743214;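 active = mean triplicate inhibition above the solvent-only control wells' mean plus 3 SD, cut at about 12% in these data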
ADAM10 counter: inhibits human ADAM10 in ADAM17 exosite counter-screen | recombinant ADAM10, EDANS/DABCYL FRET peptide cleavage, 3 h | actives 47% (n = 2,900) | inhibition, % at 6.95 µM | shares compounds with ADAM17 inh;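 active = mean inhibition over the triplicate runs exceeds the activity threshold set in the earlier primary screen, cut at about 20% in these data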
ADAM17 confirm: human ADAM17 inhibition, confirmation. recombinant ADAM17, EDANS/DABCYL QFRET peptide cleavage. inhibition, % at 6.95 µM. actives 65% (n = 2,900). shares compounds with ADAM17 inh;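 active = mean inhibition across replicates above the hit cutoff set in the primary screen, cut at about 8.5% in these data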
Large screens that a line does not name were inactive (follow-up assays come after a bar, where shown). Only some compounds are listed: those with a hit (about 4% of all), similar ones and a draw of the others.

OCCN1C2CCC1CC(O)(c1ccc(F)cc1)C2 (stereo not drawn)	none
Cc1ccc(NP(=O)(Oc2ccccc2F)Oc2ccccc2F)cc1	ADAM10 inh 21.3 | ADAM10 confirm inactive | ADAM17 ctr inactive
CCC1C(c2ccccc2)NC(c2ccccc2)CC1(O)c1ccc(F)cc1 (stereo not drawn)	ADAM10 inh 20.9 | ADAM10 confirm inactive | ADAM17 ctr inactive
COc1cccc(NP(=O)(Oc2ccccc2)Oc2ccccc2)c1	none
Cn1c(O)c(/C=N/N2CCOCC2)c(=O)n(-c2ccccc2)c1=S	none
CC[N+](C)(CC)CCCCOc1ccc2c(c1)C(=O)c1cc(OCCCC[N+](C)(CC)CC)ccc1-2	none
CCC(=Nc1cc(OC)ccc1OC)c1c(O)[nH]c(=O)[nH]c1=O	ADAM10 inh 20.9 | ADAM10 confirm inactive | ADAM17 ctr inactive
CC(=O)c1c(C)[nH]c(C(=O)N2CCC3(CC2)OCCO3)c1C	none
O=C1CN=C(c2ccccc2F)c2cc(Cl)ccc2N1	none
COC(=O)C1=C(c2ccc(F)cc2OCc2ccccc2)C[C@@H]2CC[C@H]1N2C(=O)NCc1ccccc1	none
COc1cccc(NP(=O)(Oc2ccccc2Cl)Oc2ccccc2Cl)c1	ADAM17 inh 10.2, ADAM10 inh 23.2 | ADAM10 confirm inactive | ADAM17 ctr inactive | ADAM10 counter 44.7 | ADAM17 confirm 17.8
Cc1nc2ccc(Br)cc2c(=O)n1-c1ccc([N+](=O)[O-])c(C(F)(F)F)c1	ADAM10 inh 23.5 | ADAM10 confirm inactive | ADAM17 ctr inactive
O=c1[nH]c(=S)n(Cc2ccc(F)cc2)c(O)c1C=NCCCn1ccnc1	none
CCN(CCNc1ccc([N+](=O)[O-])c2cccnc12)S(=O)(=O)c1ccc(Cl)cc1	ADAM10 inh 21.6 | ADAM10 confirm inactive | ADAM17 ctr inactive
CCC1(CCCC(=O)c2ccc(F)cc2)C(=O)NC(=S)NC1=O	none
Cc1c(C(=O)N2CCC3(CC2)OCCO3)sc2ncnc(N3CCc4ccccc4C3)c12	none
CC#CP(=O)(OCC)C(O)(c1ccccc1)C(F)(F)F (stereo not drawn)	none
COC(=O)C1=C(c2ccc(-c3ccccc3)c(F)c2)C[C@@H]2CC[C@H]1N2C(=O)NCCO	none
COC(=O)C1=C(c2ccc(Cl)c(C(F)(F)F)c2)C[C@@H]2CC[C@H]1N2C(=O)N1CCOCC1	none
COC(=O)C1=C(c2ccc(F)cc2OCc2ccccc2)C[C@@H]2CC[C@H]1N2C(=O)NCc1ccccc1OC	ADAM17 inh 14.9, ADAM10 inh 27.8 | ADAM10 confirm inactive | ADAM17 ctr inactive | ADAM10 counter 20.7 | ADAM17 confirm 12.8
Cc1ccc(NP(=O)(Nc2ccc(C)cc2)Oc2ccccc2)cc1	none
CCc1ccc(NP(=O)(Oc2ccccc2F)Oc2ccccc2F)cc1	ADAM17 inh 11.9, ADAM10 inh 26.2 | ADAM10 confirm inactive | ADAM17 ctr inactive | ADAM10 counter 34.5 | ADAM17 confirm 19.7
COC(=O)C1=C(c2cc3ccccc3s2)C[C@@H]2CC[C@H]1N2C(=O)NCc1ccc(C(F)(F)F)cc1	ADAM17 inh 11.8, ADAM10 inh 24.1 | ADAM10 confirm inactive | ADAM17 ctr inactive | ADAM10 counter inactive | ADAM17 confirm 11.5
COC(=O)C1=C(c2ccccc2OCc2ccccc2)C[C@@H]2CC[C@H]1N2C(=O)NCCc1ccc(F)cc1	ADAM17 inh 10.0, ADAM10 inh 20.6 | ADAM10 confirm inactive | ADAM17 ctr inactive | ADAM10 counter inactive | ADAM17 confirm inactive

Bioassay records as filed in PubChem BioAssay.
